Results taken from PubChem BioAssay.

assay: RAM pathway blockade in budding yeast – dse1pr::URA3 reporter, 5-FOA selection, pilot screen (AID 869);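 further: 0% = DMSO wells with no growth and 100% = 10 µM 1-NA-PP1 with full growth; RAM network block rescues cells from 5-FOA so hits raise OD615 growth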; conditions: S. cerevisiae dse1pr::URA3 5-FOA growth, OD615, 2 d; at 10 µM; stronger effect = higher value; strain carries analog-sensitive mutant Cbk1 kinase;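 active means inhibition over a set limit, the all-compound mean plus 3 SD, in both replicate runs; inconclusive means over that limit in just one replicate run; inactive means at or under that limit in both runs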

inhibition, inactive:
COc1cc(Cl)c(S(=O)(=O)n2cnc(C)c2)cc1Cl 1.33%
O=C(CN1CCOc2ccccc21)NCc1ccccc1 0.395%
CC(C)CCNC(=O)CCS(=O)(=O)c1cccc2nonc12 1.04%
O=C1CC(c2ccc(S(=O)(=O)NCc3ccccc3)cc2)CN1 (configuration not stated) 1.56%
CC(=O)c1ccc(NC(=O)CSC(C)C)cc1 1.36%
CCn1cc(C(=O)NCC2CCCO2)c2cc(OC)c(OC)cc2c1=O (configuration not stated) 0.955%
COc1ccc(CNc2nc3c(c(=O)[nH]c(=O)n3C)n2Cc2ccccc2C)cc1 2.08%
Cc1cc(C)nc(NS(=O)(=O)c2ccc(Br)s2)c1 0.28%
CC(C)CCSc1nnc(Cn2c(=O)sc3ccccc32)n1C 1.08%
O=P(/C(=N/O)Sc1ccccc1)(N1CCOCC1)N1CCOCC1 0.62%
CC1(C)Cc2c(C#N)c(N)sc(=S)c2CO1 1.27%
CCOC(=O)N1CCN(C(=O)COc2ccc(Br)cc2)CC1 1.12%
COc1ccc(-c2nc(C(N)=O)c3[nH]c(=O)n(-c4ccccc4OC)c3n2)c(OC)c1 0.63%
O=C(Nc1nc(-c2ccccc2)cs1)c1cccs1 -0.845%
CC(NC(=O)C1CCC1)c1ccc2c(c1)OCO2 (configuration not stated) 1.67%
Cc1cc(N2C(=O)CC(Cc3ccccc3)C2=O)no1 (configuration not stated) 1.55%
Cc1cc(C)n2nc3nc4c(cc3c2n1)CCCC4 4.34%
